GIRK2 activator: GIRK2 channel activators by thallium flux | AID 1259324 | 34,000 tested, under 10 active | HEK293 GIRK2/NPY4 cells, thallium flux fluorescence | activation (% efficacy), % for hits at 37.5 µM;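 active means primary screen hit, no activity in plain HEK293 cells, and in GIRK2-only cells above 5% efficacy rising with concentration; inactive means the rest, including fluorescent compounds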;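 further: efficacy is normalized control-subtracted fluorescence 15 s after thallium addition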
AMPAR-TARP mod: modulators of AMPA receptor GluA2-stargazin complexes; actives 3.5% (n = 40,000); calls only at 30 µM; HEK293 GluA2+stargazin, membrane potential dye (FDSS), glutamate EC50; hits were called plate by plate, in both directions; AID 1259245;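 active means any of four per-well response measures lying three or more SD from its plate-wide compound average, in either direction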
Target sequence (O88602 whole entry, looked up): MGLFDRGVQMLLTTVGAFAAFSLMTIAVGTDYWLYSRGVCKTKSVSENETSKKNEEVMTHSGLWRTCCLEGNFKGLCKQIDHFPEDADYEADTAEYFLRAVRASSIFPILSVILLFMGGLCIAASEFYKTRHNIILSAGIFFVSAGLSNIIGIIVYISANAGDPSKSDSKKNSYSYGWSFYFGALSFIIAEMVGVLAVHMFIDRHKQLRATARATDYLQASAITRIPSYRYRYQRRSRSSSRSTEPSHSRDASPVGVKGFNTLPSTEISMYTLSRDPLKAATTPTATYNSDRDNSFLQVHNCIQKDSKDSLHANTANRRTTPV
Target sequence (P19491 whole entry, looked up): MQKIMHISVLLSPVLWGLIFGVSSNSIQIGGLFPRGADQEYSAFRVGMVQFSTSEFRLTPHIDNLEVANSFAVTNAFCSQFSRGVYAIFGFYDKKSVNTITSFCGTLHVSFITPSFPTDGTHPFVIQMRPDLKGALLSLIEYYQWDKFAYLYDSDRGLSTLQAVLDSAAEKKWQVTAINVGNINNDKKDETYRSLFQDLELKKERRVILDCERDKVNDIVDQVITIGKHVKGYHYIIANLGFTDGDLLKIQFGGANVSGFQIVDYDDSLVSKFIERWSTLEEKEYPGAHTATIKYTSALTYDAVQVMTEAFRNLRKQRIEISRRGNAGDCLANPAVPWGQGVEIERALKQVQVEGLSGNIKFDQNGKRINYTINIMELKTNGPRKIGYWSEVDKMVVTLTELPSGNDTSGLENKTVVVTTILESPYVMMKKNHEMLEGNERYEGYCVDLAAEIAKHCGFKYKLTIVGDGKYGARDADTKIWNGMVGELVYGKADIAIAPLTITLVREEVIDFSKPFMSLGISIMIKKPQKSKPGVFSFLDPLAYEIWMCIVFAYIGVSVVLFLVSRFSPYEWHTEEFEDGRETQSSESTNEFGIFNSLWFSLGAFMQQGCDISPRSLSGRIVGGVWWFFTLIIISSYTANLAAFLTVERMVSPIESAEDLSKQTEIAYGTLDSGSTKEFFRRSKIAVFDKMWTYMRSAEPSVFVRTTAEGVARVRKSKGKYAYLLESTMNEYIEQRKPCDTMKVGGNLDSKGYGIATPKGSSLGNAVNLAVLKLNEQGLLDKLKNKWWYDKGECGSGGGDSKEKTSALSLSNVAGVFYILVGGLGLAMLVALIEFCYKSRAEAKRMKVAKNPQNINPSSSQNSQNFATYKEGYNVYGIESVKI
Numbers without * were called inactive; i = inactive; . = not tested or not shown; + = active, no number. Shown is part of a subset that was picked to be rich in hits.

SMILES	GIRK2 activator	AMPAR-TARP mod
O=C(NCC(c1cccs1)N1CCOCC1)C1CCCCC1 (stereo not drawn)	i	+
COc1cn(CC(=O)NC2CCCC2)c(CSc2ccc(C)cc2)cc1=O	i	i
Brc1ccc(Cn2c(CN3CCCC3)nc3ccccc32)cc1	.	i
Cc1ccc(C(=O)N2CCCc3ccccc32)cc1S(=O)(=O)N1CCOCC1	.	+
O=C(Oc1ccccc1OC(=O)N1CCOCC1)N1CCOCC1	.	+
COc1ccc(C(=O)NC2CCCC(O)C2)cc1 (stereo not drawn)	i	i
CC(C)(C)NC(=O)N1CCC(CNC(=O)C(=O)NCc2cccs2)CC1	i	i
OCCCc1nc2ccccc2n1Cc1ccc(F)cc1	.	i
O=C(C1=COCCO1)N(CCN1CCOCC1)c1nc2c(F)cccc2s1	i	+
CCOc1ccc2nc(N(CCN3CCOCC3)C(=O)c3ccc(S(C)(=O)=O)cc3)sc2c1	.	+
COc1ccc(OC)c(S(=O)(=O)Nc2ccc3c(c2)N(S(=O)(=O)c2ccccc2)CCC3)c1	.	+
O=C(NCC1CCN(Cc2ccco2)CC1)C(=O)Nc1ccc(OC(F)(F)F)cc1	i	i
CS(=O)(=O)N1CCC(CNC(=O)C2CCCCC2)CC1	i	+
CCNc1nc2c(c(=O)n(C)c(=O)n2C)n1CCCOc1ccccc1	i	i
Cc1ccc(S(=O)(=O)N2CCCc3cc(NC(=O)Oc4ccccc4)ccc32)cc1	.	+
Cc1ccc(CN2C(=O)NC3(CCN(C(=O)Nc4ccc(F)c(Cl)c4)CC3)C2=O)cc1	i	+
Cc1nnc(-c2ccc(OCC(=O)Nc3ccccc3F)cc2)o1	i	.
O=C(Nc1cccc(N2CCCC2=O)c1)c1ccc2c(c1)OCO2	.	i
CN(C)c1ccc(N2CCN(C(=O)c3ccc(S(N)(=O)=O)cc3)CC2)nn1	i	+
COc1ccc2nc(NC(=O)NC34CC5CC(CC(C5)C3)C4)sc2c1	i	i
COc1ccccc1-c1csc(/C(C#N)=C2\C=CC=CN2C)n1	i	+
CN1C(=O)N(C)C2(CCN(C(=O)c3ccccc3)CC2)C1=O	i	i
Cc1ccc(Cl)c2sc(N(CCCn3ccnc3)C(=O)c3cccs3)nc12	i	+
O=C(NCc1ccccc1)C(=O)c1cn(CC(=O)N2CCOCC2)c2ccccc12	.	i
O=C(CSc1nc(=O)n(CCCO)c2c1CCC2)Nc1ccc(F)c([N+](=O)[O-])c1	i	i
SMILES	GIRK2 activator	AMPAR-TARP mod
CC(=O)N1CCc2c(sc3nc(SCc4ccc([N+](=O)[O-])cc4)n(Cc4ccco4)c(=O)c23)C1	.	i
COc1ccc(NC(=O)c2ccc(Cl)cc2Cl)c2ccccc12	.	i
CCOCC(=O)NCC(c1ccc(C)cc1)N1CCN(C)CC1 (stereo not drawn)	i	i
COc1cccc(CC(=O)NCC2CCN(Cc3ccccc3SC)CC2)c1	i	i
COC(=O)c1ccccc1NC(=O)CSc1nccnc1N1CCSCC1	i	+
O=S(=O)(NCCC(O)c1cccs1)c1cccc(C(F)(F)F)c1 (stereo not drawn)	i	i
CC(C)CCN1C(=O)C(C)(C)COc2ccc(NC(=O)c3cc(=O)c4ccccc4o3)cc21	i	+
Nc1c(C(=O)NCCc2ccccc2)nnn1Cc1cccc(Br)c1	i	i
COc1ccc(CCC(=O)NCCn2ncc3c(N4CCCCC4)ncnc32)cc1	i	+
COc1ccc(OCC(=O)Nc2cc(C3CC3)nn2-c2nc(C(C)C)cc(=O)[nH]2)cc1	i	i
Cc1nc(C)c(C(=O)N2CCC(c3nnc(C(C)C)o3)CC2)s1	i	i
COc1ccc(S(=O)(=O)CCC(=O)Nc2nc3c(s2)C(=O)CC(C)(C)C3)cc1	i	i
Cc1cnc2c(c1SCC(=O)N1CCCCC1)c(=O)n(C)c(=O)n2C	i	i
CC(=O)Nc1ccc(S(=O)(=O)Nc2ccc3c(c2)N(C(=O)C(C)(C)C)CC3)cc1	i	i
Cc1ccccc1-c1ccc(N2CCN(C(=O)c3ccc(=O)n(C)n3)CC2)nn1	i	i
Cc1ccc(-c2csc(NC(=O)c3ccc(S(=O)(=O)C(C)C)cc3)n2)cc1	.	i
Cc1nnc(NC(=O)CCc2csc(NS(=O)(=O)c3ccccc3)n2)s1	i	+
Cc1ccc(NCCNC(=O)C(C)(C)Oc2ccc(Cl)cc2)nn1	i	i
O=C(NCCc1ccccc1)C(=O)c1cn(CC(=O)N2CCOCC2)c2ccccc12	.	+
CCOc1ccc(CC(=O)Nc2nc3c(OC)cc([N+](=O)[O-])cc3s2)cc1	.	i
COc1cc2ccccc2cc1C(=O)Nc1nnc(-c2cc(C)n(C)n2)o1	i	i
CCOc1ccc2ccccc2c1C(=O)NCC(c1cccc(OC)c1)N1CCOCC1 (stereo not drawn)	i	+
O=C(Nc1cc(-c2cccs2)nn1CCO)C1CCC1	i	i
Cc1cc(C)n(-c2cc(N3CCCC(C(=O)NCc4ccco4)C3)ncn2)n1 (stereo not drawn)	i	+
Cc1cc(C)c2nc(NC(=O)c3cc(C)no3)sc2c1	i	i
SMILES	GIRK2 activator	AMPAR-TARP mod
COc1cc(/C=C/C(=O)N2CCCCCC2)ccc1OCc1ccccc1	i	i
Cc1cc(C)cc(NC(=O)N2CCC3(CC2)NC(=O)N(Cc2ccc(Cl)cc2)C3=O)c1	i	i
Cc1cccc2sc(N(CCN3CCOCC3)C(=O)c3ccc4c(c3)OCCO4)nc12	i	i
CCC(C(=O)N1CCN(c2ncnc3c2nnn3-c2ccc(C)cc2)CC1)c1ccccc1 (stereo not drawn)	.	i
Cc1cc(=O)n(CC(=O)Nc2cccc(Cl)c2)cn1	i	i
CC(C)c1nnc(C2CCN(C(=O)c3cc(=O)c4ccccc4o3)CC2)o1	i	i
Cc1cc(NC(=O)c2ccc([N+](=O)[O-])c(C)c2)ccc1N1CCCCC1=O	i	i
CC(=O)N1CCc2c(sc(NC(=O)c3cc(C)no3)c2C(N)=O)C1	i	+
CCOC(=O)c1c(NC(=O)c2ccnn2C)sc2c1CCCC2	i	.
COc1ccc2nc(-c3ccc(C)c(NS(=O)(=O)c4ccc(C(C)=O)cc4)c3)cn2n1	i	+
CCOc1ccc(S(=O)(=O)N2CCCC(C)C2)c2ccccc12 (stereo not drawn)	.	i
O=C(Nc1ccc2c(c1)N(C(=O)C1CCCC1)CC2)c1ccc(C(F)(F)F)cc1	.	i
O=c1c2nnn(-c3ccccc3)c2ncn1Cc1nc(-c2cccc(C(F)(F)F)c2)no1	i	i
COC(=O)C1=C(CS(=O)(=O)c2ccc(OC)c(OC)c2)NC(=O)NC1c1ccc(O)cc1 (stereo not drawn)	.	i
COc1ccccc1-c1c(C)nn2c(N3CCN(Cc4ccccc4)CC3)cc(C)nc12	i	i
O=C(Nc1ccc2c(c1)N(C(=O)C1CC1)CC2)c1c(F)cccc1Cl	i	i
CCN1CCN(S(=O)(=O)CCNC(=O)COc2ccc(OC)cc2)CC1	i	i
Cc1c(Cl)cccc1NC(=O)Cn1c(=O)c(CNc2ccccc2)cc2cc3c(cc21)OCCO3	i	+
O=S(=O)(NCC1COC2(CCCCC2)O1)c1ccc(Cl)cc1 (stereo not drawn)	i	+
COc1ccc(C)c2sc(N(CCN3CCOCC3)C(=O)c3ccccc3)nc12	.	i
COCCNC(=O)NCC1(c2ccc(OC)cc2)CCCC1	i	i
COc1ccc(C(=O)/C=C/c2ccc(C)cc2)cc1	.	i

Bioassay records from PubChem.
